Several values for one entry are separate records, joined by “and”; a condition that tells them apart may be missing. Equal entries are not always repeated. Inconclusive results are not listed. The source holds several records for some structures; these can differ, active in one and inactive in another. Activity calls are given as the source filed them. Calls follow the shape of the dose curve; as a rule, active = well fitted inhibition curve with a large enough effect; inconclusive = small, poorly fitted or top-dose-only effect; inactive = flat fitted curve, though single readings scatter.
How the values were obtained:
CRL-7250 = normal cell line; assay: Cytotoxic Profiling of Annotated Libraries Using Quantitative High-Throughput Screening (AID 1296008); details: Five cell lines viability, CellTiter-Glo ATP luminescence, 48-72 h; max response: hits give low values; also: potency is read from the fitted curve at half-maximal effect; as to max response: % is scaled to controls: 0 for no effect and ±100 for the full control effect
Method in brief: (§1)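 Cytotoxicity was measured as CellTiter-Glo ATP luminescence, read after 10 min at room temperature. Compound treatment of the cells lasted 48 or 72 hr at 37 degrees Celsius in a qHTS format.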

HEK293 = assay: as above; details: Five cell lines viability, CellTiter-Glo ATP luminescence, 48-72 h; max response: hits give low values
Method in brief: as §1

HaCat = assay: as above; details: Five cell lines viability, CellTiter-Glo ATP luminescence, 48-72 h; max response: hits give low values
Method in brief: as §1

KB-3-1 = assay: as above; details: Five cell lines viability, CellTiter-Glo ATP luminescence, 48-72 h; max response: hits give low values
Method in brief: as §1

NIH3T3 = assay: as above; details: Five cell lines viability, CellTiter-Glo ATP luminescence, 48-72 h; max response: hits give low values
Method in brief: as §1

HB3 = assay: qHTS profiling for inhibitors of Plasmodium falciparum proliferation (AID 504749);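 also: 0% = DMSO vehicle and full inhibition = artemisinin control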; details: P. falciparum in erythrocytes, SYBR Green DNA, 72 h; series mostly up to 28.7 µM
Method in brief: (§2)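 Infected RBCs, 0.3% parasitemia/2.5% Hct final; cpd 72 h, 37 C, 5% CO2; lysis buffer with saponin/triton/SYBR Green I, o/n RT dark; FI 485/535; norm. to artemisinin (0.29 uM) and DMSO.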

ICS = assay: as above; details: P. falciparum in erythrocytes, SYBR Green DNA, 72 h; series mostly up to 28.7 µM
Method in brief: as §2

JCK = assay: as above; details: P. falciparum in erythrocytes, SYBR Green DNA, 72 h; series mostly up to 28.7 µM
Method in brief: as §2

N140 = assay: as above; details: P. falciparum in erythrocytes, SYBR Green DNA, 72 h; series mostly up to 28.7 µM
Method in brief: as §2

P93_24 = assay: as above; details: P. falciparum in erythrocytes, SYBR Green DNA, 72 h; series mostly up to 28.7 µM
Method in brief: as §2

P94_40 = assay: as above; details: P. falciparum in erythrocytes, SYBR Green DNA, 72 h; series mostly up to 28.7 µM
Method in brief: as §2

PAD = assay: as above; details: P. falciparum in erythrocytes, SYBR Green DNA, 72 h; series mostly up to 28.7 µM
Method in brief: as §2

PC15 = assay: as above; details: P. falciparum in erythrocytes, SYBR Green DNA, 72 h; series mostly up to 28.7 µM
Method in brief: as §2

PC26 = assay: as above; details: P. falciparum in erythrocytes, SYBR Green DNA, 72 h; series mostly up to 28.7 µM
Method in brief: as §2

PC49 = assay: as above; details: P. falciparum in erythrocytes, SYBR Green DNA, 72 h; series mostly up to 28.7 µM
Method in brief: as §2

SC27B = assay: as above; details: P. falciparum in erythrocytes, SYBR Green DNA, 72 h; series mostly up to 28.7 µM
Method in brief: as §2

TAB109 = assay: as above; details: P. falciparum in erythrocytes, SYBR Green DNA, 72 h; series mostly up to 28.7 µM
Method in brief: as §2

TAB113 = assay: as above; details: P. falciparum in erythrocytes, SYBR Green DNA, 72 h; series mostly up to 28.7 µM
Method in brief: as §2

TAB165 = assay: as above; details: P. falciparum in erythrocytes, SYBR Green DNA, 72 h; series mostly up to 28.7 µM
Method in brief: as §2

W2 = assay: as above; details: P. falciparum in erythrocytes, SYBR Green DNA, 72 h; series mostly up to 28.7 µM
Method in brief: as §2
Also: nearly all actives have a fitted effect of over 60% in size.

CC1(C)[C@H](O[C@H]2O[C@H](C(=O)O)[C@@H](O)[C@H](O)[C@H]2O[C@@H]2O[C@H](C(=O)O)[C@@H](O)[C@H](O)[C@H]2O)CC[C@@]2(C)[C@H]1CC[C@]1(C)[C@H]2C(=O)C=C2[C@H]3C[C@@](C)(C(=O)O)CC[C@]3(C)CC[C@]21C
inactive: max response (CRL-7250) -14.3% | max response (HEK293) 0.699% | outcome (HaCat) | outcome (KB-3-1) | outcome (NIH3T3)

OCC(O)C(O)C(O)CO (centres undefined)
inactive: Potency (HB3) | Potency (ICS) | Potency (JCK) | Potency (N140) | Potency (P93_24) | Potency (P94_40) | Potency (PAD) | Potency (PC15) | Potency (PC26) | Potency (PC49) | Potency (SC27B) | Potency (TAB109) | Potency (TAB113) | Potency (TAB165) | Potency (W2) | max response (CRL-7250) -10.5% | max response (HEK293) -3.06% | max response (HaCat) -1.15% | max response (KB-3-1) -4.24% | max response (NIH3T3) 2.68%

Cc1cnc(Nc2ccc(N3CCN(C)CC3)cc2)nc1Nc1cccc(S(=O)(=O)NC(C)(C)C)c1
active: Potency (CRL-7250) 1.48 µM | Potency (HEK293) 4.69 µM | Potency (HaCat) 0.296 µM | Potency (NIH3T3) 4.18 µM

Cn1cc(-c2cnn3c(N)c(Br)c([C@H]4CCCNC4)nc23)cn1
active: Potency (CRL-7250) 20.9 µM | Potency (HEK293) 0.418 µM | Potency (KB-3-1) 10.5 µM | Potency (NIH3T3) 0.662 µM

CC(=O)O[C@@]12CO[C@H]1C[C@H](O)[C@@]1(C)C(=O)[C@H](O)C3=C(C)[C@@H](OC(=O)C(O)[C@@H](NC(=O)OC(C)(C)C)c4ccccc4)C[C@@](O)([C@@H](OC(=O)c4ccccc4)[C@@H]21)C3(C)C (some centres undefined)
active: Potency (KB-3-1) 0.0526 µM
inactive: max response (CRL-7250) -64.7% | max response (HEK293) -90.2% | max response (NIH3T3) -88.1%

N[C@H]1CN(c2c(F)cc3c(=O)c(C(=O)O)cn(C4C[C@@H]4F)c3c2Cl)CC12CC2 (some centres undefined)
inactive: max response (CRL-7250) -23.8% | max response (HEK293) -9.37% | max response (KB-3-1) -14.1% | outcome (NIH3T3)

CS[C@H]1SC[C@@H]2C(=O)N(C)[C@H](C(C)C)C(=O)OC[C@H](NC(=O)c3cnc4ccccc4n3)C(=O)N[C@H](C)C(=O)N(C)[C@@H]1C(=O)N(C)[C@H](C(C)C)C(=O)OC[C@H](NC(=O)c1cnc3ccccc3n1)C(=O)N[C@H](C)C(=O)N2C
active: Potency (CRL-7250) 0.0074 µM | Potency (HaCat) 0.0118 µM

COC1=C2C[C@@H](C)C[C@H](OC)[C@@H](O)[C@@H](C)C=C(C)[C@H](OC(N)=O)[C@@H](OC)C=CC=C(C)C(=O)NC(=CC1=O)C2=O
active: Potency (CRL-7250) 7.43 µM | Potency (HEK293) 4.69 µM | Potency (KB-3-1) 2.09 µM | Potency (NIH3T3) 9.35 µM

COc1cc2ncnc(Nc3cccc(Br)c3)c2cc1OC
inactive: max response (CRL-7250) -23.5% | max response (HEK293) -29.7% | outcome (KB-3-1) | max response (NIH3T3) -22%

OCc1ccccc1O[C@@H]1O[C@H](CO)[C@H](O)[C@H](O)[C@H]1O
inactive: max response (CRL-7250) -20.8% | max response (HaCat) -10.2% | outcome (KB-3-1) | outcome (NIH3T3)

O=c1[nH]c(=O)n([C@H]2C[C@@H](O)[C@@H](CO)O2)cc1F
active: Potency (CRL-7250) 18.7 µM | Potency (HEK293) 0.0526 µM | Potency (KB-3-1) 13.2 µM | Potency (NIH3T3) 0.0187 µM

CN(C)CC(=O)N1CCC(c2ccc(NC(=O)c3ncc(C#N)[nH]3)c(C3=CCCCC3)c2)CC1
active: Potency (NIH3T3) 0.92 µM
inactive: outcome (CRL-7250) | max response (HaCat) 3.1% | outcome (HaCat) | max response (KB-3-1) 3.44% and -16.9% | max response (NIH3T3) 0.938%

Cc1ccc([N+](=O)[O-])cc1S(=O)(=O)N(C)N=Cc1cnc2ccc(Br)cn12
active: Potency (CRL-7250) 0.0187 µM | Potency (HEK293) 0.0235 µM | Potency (KB-3-1) 0.0209 µM | Potency (NIH3T3) 0.0743 µM

C#Cc1cccc(Nc2ncnc3cc(OCCOC)c(OCCO)cc23)c1
active: Potency (CRL-7250) 14.8 µM | Potency (HEK293) 16.6 µM | Potency (NIH3T3) 20.9 µM

CCNC(=O)Nc1ccc(-c2nc3c(c(N4CCOC[C@H]4C)n2)CCN(C2COC2)C3)cc1
active: Potency (CRL-7250) 0.296 µM | Potency (HEK293) 0.743 µM | Potency (KB-3-1) 1.32 µM | Potency (NIH3T3) 5.9 µM

N#Cc1ccc(COC[C@H]2O[C@@H](n3c(NCc4ccc(Cl)c(Cl)c4)nc4c(N)ncnc43)[C@@H](O)[C@@H]2O)cc1
active: Potency (HaCat) 11.8 µM
inactive: max response (CRL-7250) -5.8%

O=C(O)C[C@H](O)C[C@H](O)C=Cc1c(C2CC2)nc2ccccc2c1-c1ccc(F)cc1
active: Potency (CRL-7250) 0.662 µM | Potency (HEK293) 9.35 µM | Potency (HaCat) 4.69 µM | Potency (NIH3T3) 20.9 µM

FC(F)(F)c1ccc(Nc2nc3ccc(Oc4ccnc(-c5ncc(C(F)(F)F)[nH]5)c4)cc3[nH]2)cc1
active: Potency (CRL-7250) 13.2 µM and 14.6 µM
inactive: max response (HaCat) -7.61% and -42.8%

Reference: PubChem BioAssay (NCATS)
